FBW7 act – human FBW7 E3 ligase activation, primary screen; Q969H0; AlphaScreen FBW7–phospho-cyclin E peptide binding, activator screen; normalized activity (activation), % at 26.1 µM; 650,000 compounds, 0.13% hits; in the data active = normalized activity above about 1.9%;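 note: purified mutant Fbw7 with reduced substrate affinity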
MITF primary – inhibitors of human MITF; O75030; AlphaScreen MITF homodimerization, bead proximity signal; inhibition, % at 2.6 µM; 650,000 compounds, 0.91% hits; AID 1259374; in the data active = inhibition above about 50%
GPR151 ag – activators of human GPR151; activation, % at 11.2 µM; 650,000 compounds, 1% hits; PathHunter beta-arrestin GPR151 cells, luminescence; in the data active = activation above about 4.9%
Target sequence (Q8TDV0 whole entry, looked up): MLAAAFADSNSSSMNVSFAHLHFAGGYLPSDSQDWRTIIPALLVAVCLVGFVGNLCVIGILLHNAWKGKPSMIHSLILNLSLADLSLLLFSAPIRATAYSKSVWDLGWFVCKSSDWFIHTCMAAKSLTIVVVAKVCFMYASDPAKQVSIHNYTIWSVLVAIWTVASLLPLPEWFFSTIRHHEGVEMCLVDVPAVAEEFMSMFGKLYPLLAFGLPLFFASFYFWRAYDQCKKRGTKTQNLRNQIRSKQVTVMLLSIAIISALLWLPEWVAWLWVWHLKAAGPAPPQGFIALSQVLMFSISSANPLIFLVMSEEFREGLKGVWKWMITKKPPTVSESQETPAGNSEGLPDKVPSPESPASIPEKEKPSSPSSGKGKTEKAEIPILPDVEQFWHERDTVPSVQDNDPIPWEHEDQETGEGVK
TEAD-YAP block – TEAD-YAP interaction inhibition; HEK-TIYL cells, TEAD-Gal4/YAP UAS-luciferase luminescence; inhibition, % at 9.12 µM; 640,000 compounds, 1.4% hits; AID 1259422; in the data active = inhibition above about 32%
GPR151 conf act – human GPR151 activation, confirmation screen; shares compounds with GPR151 ag; GPR151 PathHunter beta-arrestin cells, luminescence, 90 min; % of EA-reagent control over plate median; activation, % at 11.2 µM; 6,700 tested, under 10 active; AID 1508609;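 active = mean percent activation across replicates above the confirmation screen cutoff of 4.91%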
GPR119 ag – GPR119 activation, counter-screen for GPR151 activators; shares compounds with GPR151 ag; GPR119 PathHunter beta-arrestin cells, luminescence, 90 min; 0 = compound-well median, 100 = enzyme-acceptor control; activation, % at 11.2 µM; 6,700 compounds, 0.3% hits; AID 1508611;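 active = mean percent activation in the counterscreen above 29.09%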;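 note: counterscreen on off-target GPR119 to flag nonselective hits from the GPR151 activator screen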
Of the large screens only hits and unclear results are named; the others gave an inactive call (follow-up assays come after a bar, where shown); ! = repeats disagree. Compounds with a hit are over-represented: about 3.5% of the library has one in this group of screens.

O=C(NCCc1c[nH]c2ccc(OCc3ccccc3)cc12)C1CC1	none
CN(C)c1ccc(NC(=O)CC2NCCNC2=O)cc1 (centres undefined)	GPR151 ag 5.0 | GPR151 conf act inactive | GPR119 ag inactive
CN1C(=O)[C@H]2CN(C(=O)c3ccccc3)CCN2C(=O)[C@@H]1Cc1ccccc1	GPR151 ag 5.3 | GPR151 conf act inactive | GPR119 ag inactive
CCCN1C(=O)/C(=C2\SC(=S)N(CCOC)C2=O)c2ccccc21	GPR151 ag 5.6 | GPR151 conf act inactive | GPR119 ag inactive
O=C(NCCc1ccccc1)C(=O)N/N=C/c1cc2c(cc1Br)OCO2	none
COC(=O)c1ccc(NC(=O)C2CC2)cc1	GPR151 ag 6.3 | GPR151 conf act inactive | GPR119 ag inactive
Cc1ncc(CN2CCC3(CC2)NC(=O)c2ccccc2O3)n1C	GPR151 ag 4.9 | GPR151 conf act inactive | GPR119 ag inactive
NC(=O)C1CCCN1c1nc(-c2cccs2)nc2ccccc12 (centres undefined)	none
CN1CSC2=C(C#N)C(c3cccc(OCc4ccccc4)c3)CC(=O)N2C1 (centres undefined)	GPR151 ag 8.7 | GPR151 conf act inactive | GPR119 ag inactive
Cc1ccc(-n2ncc3c(SCC(=O)NC(C)C)ncnc32)c(C)c1	none
O=C(O)C(=O)/C(=C\c1ccccc1)c1ccc2ccccc2n1	none
Clc1ccc(-n2cc(-c3ccncc3)cn2)cc1	none
COc1ccc(/C=C2/C(=O)NN(c3ccc(C)c(C)c3)C2=O)cc1OC	none
C=C(C)COc1ccc2oc(-c3ccccc3)c(C(=O)OCC)c2c1	none
CC(C)NC(=O)c1ccc(C(=O)C(F)(F)F)cc1	GPR151 ag 5.6 | GPR151 conf act inactive | GPR119 ag inactive
CCc1ccc(C(=O)COC(=O)CCC(=O)Nc2ccc(OC)cc2)cc1	GPR151 ag 6.5 | GPR151 conf act inactive | GPR119 ag inactive
CC(=O)Nc1nonc1-c1nc2ccccc2n1Cc1cccc(Br)c1	none
Cc1cc(N=c2c([N+](=O)[O-])nn(-c3ccccc3)n2O)ccc1Br	none
CN(C)c1cccc(Nc2nc(Nc3ccc(N4CCOCC4)cc3)c3ncn(-c4ccsc4)c3n2)c1	none
COc1cccc(NC(=S)NC(=O)/C=C/c2ccco2)c1	none
O=C(O)CCN1C(=O)/C(=C\c2ccco2)SC1=S	GPR151 ag 11.4 | GPR151 conf act inactive | GPR119 ag inactive
COc1cc(NC(=O)c2nn(-c3ccc(Cl)cc3)c(=O)c3ccccc23)cc(OC)c1OC	none
Brc1cccc(Nc2nc(-c3ccccn3)cs2)c1	GPR151 ag 22.2 | GPR151 conf act inactive | GPR119 ag inactive
Nc1cccc(-c2nc3ccc(Cc4ccc5nc(-c6cccc(N)c6)[nH]c5c4)cc3[nH]2)c1	GPR151 ag 7.0 | GPR151 conf act inactive | GPR119 ag inactive
S=C(NCc1ccco1)N1CCN(C2CCCCC2)CC1	GPR151 ag 6.1 | GPR151 conf act inactive | GPR119 ag inactive
COc1cc(C(=O)Nc2ccccc2)c2ccccc2n1	none
COC(=O)/C=C/C(=O)Nc1ccccc1O	none
COC(=O)c1cc(OC)c(OC)cc1NC(=O)c1ccccc1C	GPR151 ag 9.7 | GPR151 conf act inactive | GPR119 ag inactive
COc1ccc2[nH]c(=O)c(CN(Cc3ccco3)C(=O)Nc3ccccc3OC)cc2c1	none
O=C(NCCCN1CCN(c2ccc(Cl)cc2)CC1)Nc1ccccc1	GPR151 ag 6.6 | GPR151 conf act inactive | GPR119 ag inactive
CCC(=O)/C=C1/Sc2ccc(OC)cc2N1CCO	none
CC1=NN(c2ccc(Cl)cc2)C(=O)/C1=C\c1ccc([N+](=O)[O-])o1	none
Cc1ccc(CN2CCN(Cc3ccc4c(c3)OCCO4)CC2CCO)o1 (centres undefined)	GPR151 ag 5.9 | GPR151 conf act inactive | GPR119 ag inactive
CCOCCCNC(=O)c1ccc(OC(C)=O)cc1	GPR151 ag 6.8 | GPR151 conf act inactive | GPR119 ag inactive

High-throughput results as filed in PubChem BioAssay.
